# Measured values reported in PubChem BioAssay (Tox21).
# A number with no mark means an inactive call. Activity calls are given as the source filed them. The call rests on the fitted dose curve; in most records, active means well fitted curve in the direction sought with a large enough effect in the repeat runs; inconclusive means weak or mixed curves; inactive means flat fitted curve, though single readings scatter.
# Assay: qHTS assay to test for compound auto fluorescence at 535 nm (green) in HepG2 cell free culture (AID 720686)
# Conditions: Cell-free medium, green autofluorescence 485/535 nm; series mostly up to 91.3 µM; fluorescence, % of fluorescein control: at the top concentration
# On the % scale 0 is the no-effect control and ±100 the full control effect.
SMILES,"fluorescence, % of fluorescein control",outcome
C/C=C/C=C/CCCCCCCO,0.0519%,–
Cc1cc(OI)c(C(C)C)cc1-c1cc(C(C)C)c(OI)cc1C,-0.127% [at 46 µM],–
CCCCN(CCCC)CCCOC(=O)c1ccc(N)cc1,-0.0572% [at 18.6 µM],–
CCCCC1C(=O)N(c2ccccc2)N(c2ccc(O)cc2)C1=O (stereo not drawn),-0.17% [at 18.6 µM],–
CC(C)(C)CC(C)(C)c1ccc(OCCO)cc1,–,inactive
CC(C)(C)C(=O)O,0.0691%,–
CCCCC/C(=C\c1ccccc1)CO,0.041% [at 95.7 µM],–
C[N+]1(C)CCC(=C(c2ccccc2)c2ccccc2)CC1,0.0841% [at 18.6 µM],–
CO[C@H]1C=CO[C@@]2(C)Oc3c(C)c(O)c4c(O)c(c5c(c4c3C2=O)=NC2(CCN(CC(C)C)CC2)N=5)NC(=O)/C(C)=C\C=C/[C@H](C)[C@H](O)[C@@H](C)[C@@H](O)[C@@H](C)[C@H](OC(C)=O)[C@@H]1C,–,inactive
CCC(C)=O,0.0369%,–
C[N+](C)(C)CCOC(N)=O,0.0367% [at 46 µM],–
CN1CCN(CCCN2c3ccccc3Sc3ccc(S(=O)(=O)N(C)C)cc32)CC1,0.0675% [at 18.6 µM],–
CCCCCC=CCC=CCCCCCCCC(=O)OCC,0.0404% [at 46 µM],–
Cc1cc(O)c(C(C)C)cc1Cl,–,inactive
CCC(Cc1ccccc1)(C(=O)c1ccc(N2CCOCC2)cc1)N(C)C (stereo not drawn),-0.0072%,–
CCOC(=O)[C@@H](C)Oc1ccc(Oc2nc3ccc(Cl)cc3o2)cc1,0.112%,–
CC(=O)[C@H]1CC[C@H]2[C@@H]3C[C@H](C)C4=CC(=O)CC[C@]4(C)[C@H]3[C@@H](O)C[C@]12C,0.189% [at 18.6 µM],–
CNCCCC1c2ccccc2C=Cc2ccccc21,-0.0217% [at 18.6 µM],–
CCc1c2c(nc3ccc(OC(=O)N4CCC(N5CCCCC5)CC4)cc13)-c1cc3c(c(=O)n1C2)COC(=O)[C@]3(O)CC,-0.0879% [at 46 µM],–

SMILES,"fluorescence, % of fluorescein control",outcome
CC(=O)CC(c1ccc([N+](=O)[O-])cc1)c1c(O)c2ccccc2oc1=O (stereo not drawn),0.0092% [at 18.6 µM],–
CC(C)(CCl)c1ccccc1,0.0159%,–
CCC(C(=O)OCCN(CC)CC)c1ccccc1 (stereo not drawn),-0.131% [at 46 µM],–
CCOC(=O)c1ccccc1C,0.0449%,–
CC1CC(=O)NN=C1c1ccc(NCC(C)(C)NCC(O)COc2cc(Cl)ccc2C#N)cc1 (stereo not drawn),-0.015% [at 46 µM],–
CC[C@@H]([C@H](C)O)n1ncn(-c2ccc(N3CCN(c4ccc(OC[C@@H]5CO[C@@](Cn6cncn6)(c6ccc(F)cc6F)C5)cc4)CC3)cc2)c1=O,0.0434% [at 46 µM],–
CCn1nc(C)c2c1C(=O)NCC(c1ccc(O)cc1)=N2,0.0073%,–
CCn1cc(C(=O)O)c(=O)c2cc(F)c(N3CCNCC3)nc21,-0.0379% [at 18.6 µM],–
CNC(=S)NC,0.142%,–
CCCCOC(=O)CCS,0.161%,–
Fc1c(F)c(F)c(Br)c(F)c1F,-0.104%,–
N#C/C(=C1\SCC(c2ccccc2Cl)S1)n1ccnc1 (stereo not drawn),0.0569% [at 46 µM],–
CCC(C)(C)C1CCC(O)CC1 (stereo not drawn),0.0865%,–
O=S(=O)(c1ccccc1)c1ccc(Cl)cc1,-0.0306%,–
CC(C)OCC1CO1 (stereo not drawn),-0.133%,–
c1cnc2c(n1)CCCC2,-0.0041%,–
COC(=O)Nc1nc2ccc(C(=O)c3cccs3)cc2[nH]1,-0.0497% [at 46 µM],–
CCCCCCCCCCCC[N+](C)(C)CC(=O)[O-],0.0664%,–
O=C(Nc1ccc([N+](=O)[O-])cc1)Nc1ccc([N+](=O)[O-])cc1,-0.0414% [at 46 µM],–

# Assay: qHTS assay to test for compound auto fluorescence at 460 nm (blue) in HepG2 cells (AID 720687)
# Conditions: autofluorescence 405/460 nm, 1 h; series mostly up to 91.3 µM; fluorescence, % of fluorescent control: at the top concentration
# How it was run: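 Cells (2,000/well in MEM with 10% FBS) attached overnight at 37 C, then were exposed to compound or DMSO for 1 hr at 37 C, 5% CO2. Fluorescence read at Ex/Em 405/460 nm, expressed as triamterene-equivalent signal.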
SMILES,"fluorescence, % of fluorescent control",Potency
C/C=C/C=C/CCCCCCCO,0.0545%,–
Cc1cc(OI)c(C(C)C)cc1-c1cc(C(C)C)c(OI)cc1C,-0.0242% [at 46 µM],–
CCCCN(CCCC)CCCOC(=O)c1ccc(N)cc1,-0.0696% [at 18.6 µM],–
CC(C)(C)CC(C)(C)c1ccc(OCCO)cc1,–,inactive
CCCCC/C(=C\c1ccccc1)CO,0.0355% [at 95.7 µM],–
C[N+]1(C)CCC(=C(c2ccccc2)c2ccccc2)CC1,0.0159% [at 18.6 µM],–
CO[C@H]1C=CO[C@@]2(C)Oc3c(C)c(O)c4c(O)c(c5c(c4c3C2=O)=NC2(CCN(CC(C)C)CC2)N=5)NC(=O)/C(C)=C\C=C/[C@H](C)[C@H](O)[C@@H](C)[C@@H](O)[C@@H](C)[C@H](OC(C)=O)[C@@H]1C,–,inactive
CCC(C)=O,-0.144%,–
C[N+](C)(C)CCOC(N)=O,-0.154% [at 46 µM],–
Cc1cc(O)c(C(C)C)cc1Cl,–,inactive
CCC(Cc1ccccc1)(C(=O)c1ccc(N2CCOCC2)cc1)N(C)C (stereo not drawn),0.485%,–
CCOC(=O)[C@@H](C)Oc1ccc(Oc2nc3ccc(Cl)cc3o2)cc1,-0.0123%,–
CC(=O)[C@H]1CC[C@H]2[C@@H]3C[C@H](C)C4=CC(=O)CC[C@]4(C)[C@H]3[C@@H](O)C[C@]12C,0.0065% [at 18.6 µM],–
CNCCCC1c2ccccc2C=Cc2ccccc21,-0.121% [at 18.6 µM],–
CC(C)(CCl)c1ccccc1,0.0112%,–
CCOC(=O)c1ccccc1C,0.0271%,–
CC1CC(=O)NN=C1c1ccc(NCC(C)(C)NCC(O)COc2cc(Cl)ccc2C#N)cc1 (stereo not drawn),-0.0124% [at 46 µM],–
CC[C@@H]([C@H](C)O)n1ncn(-c2ccc(N3CCN(c4ccc(OC[C@@H]5CO[C@@](Cn6cncn6)(c6ccc(F)cc6F)C5)cc4)CC3)cc2)c1=O,0.009% [at 46 µM],–
CCn1nc(C)c2c1C(=O)NCC(c1ccc(O)cc1)=N2,0.31%,–
CCn1cc(C(=O)O)c(=O)c2cc(F)c(N3CCNCC3)nc21,-0.0048% [at 18.6 µM],–
CNC(=S)NC,-0.0123%,–
CCCCOC(=O)CCS,0.0147%,–
Fc1c(F)c(F)c(Br)c(F)c1F,0.0053%,–
N#C/C(=C1\SCC(c2ccccc2Cl)S1)n1ccnc1 (stereo not drawn),-0.326% [at 46 µM],–
O=S(=O)(c1ccccc1)c1ccc(Cl)cc1,0.0547%,–
CC(C)OCC1CO1 (stereo not drawn),0.0339%,–
c1cnc2c(n1)CCCC2,-0.14%,–
COC(=O)Nc1nc2ccc(C(=O)c3cccs3)cc2[nH]1,0.0932% [at 46 µM],–
CCCCCCCCCCCC[N+](C)(C)CC(=O)[O-],0.0094%,–
O=C(Nc1ccc([N+](=O)[O-])cc1)Nc1ccc([N+](=O)[O-])cc1,-0.0221% [at 46 µM],–
